A selection: hits, their analogues and other compounds. The true share with any hit is near 20%.
HCMV inh: human cytomegalovirus inhibition | HFF cells, HCMV-luciferase reporter, 72 h; hits give low values | activity change, negative = inhibition, % at 57.5 µM | 410,000 compounds, 4.5% hits; in the data active = activity change below about -60%; inconclusive = no clear call, values can overlap the other calls; inactive = above about -39%; note: % is set by controls: 0 for no effect and ±100 for the full control effect
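Cell-based, HFFs, 1000 cells/well, 16 h 37C; cpds in DMSO + HCMV-luc, MOI 1 PFU/cell; 72 h 37C; OneGlo luminescence after 5 min RT; norm. to buffer vs Salinomycin 10uM.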
Pf growth 48h: inhibits P. falciparum growth in the first generation, 48 h; P. falciparum luciferase growth in erythrocytes, 48 h; Potency, µM (highest dose often 28.7 µM), for inactives: at the highest dose activity change, negative = inhibition, hits mostly inhibitors; 310,000 compounds, 5.9% hits; note: potency is the fitted concentration of half-maximal effect; % is set by controls: 0 for no effect and ±100 for the full control effect
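Firefly luciferase activity from engineered P. falciparum reports growth; inhibitors lower the luminescent signal. Cultures contained 2% hematocrit erythrocytes at 0.1% final parasitemia.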
Shiga toxin inh: inhibitors of Shiga toxin in Vero cells. Vero cells, Shiga toxin protein synthesis inhibition reporter. inhibition, % at 38.7 µM. AID 2315. 290,000 compounds, 9.2% hits; in the data active = inhibition mostly above about 28%, no sharp cut-off; inactive = mostly below about 43%; note: 0% is about no effect
Pf growth 96h: P. falciparum growth inhibition at 96 hour, primary screen for plastid delayed-death inhibitors; P. falciparum luciferase reporter growth, 96 h; Potency, µM (series often up to 28.7 µM), for inactives: at the top dose activity change, negative = inhibition, hits mostly inhibitors; 320,000 compounds, 6.9% hits; AID 504834; note: potency is the fitted concentration of half-maximal effect; % is set by controls: 0 for no effect and ±100 for the full control effect
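Compounds incubated with erythrocytes infected by luciferase-expressing P. falciparum (2% hematocrit, 0.05% parasitemia final) for 96 hours, 37 C in 5% CO2. Growth inhibition scored as decreased luciferase luminescence.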
CHX counter: counter-screen for Shiga toxin inhibitors: cycloheximide protein synthesis inhibition | 300,000 compounds, 12% hits | max response, % | cell reporter, cycloheximide protein synthesis inhibition counterscreen; in the data active = max response mostly above about 13%, no sharp cut-off; inactive = mostly below about 14%; note: read at 38.3 µM for the half of the compounds with a filed dose; 0% is about no effect
* hit, by the source's call; i = inactive; ? = inconclusive; · = no result shown. Unless noted, calls come from the whole dose curve; as a rule, active = well fitted inhibition curve with a large enough effect; inconclusive = small, poorly fitted or top-dose-only effect, or another doubt; inactive = no such curve, though single readings can be large or run the other way.

SMILES	HCMV inh	Pf growth 48h	Shiga toxin inh	Pf growth 96h	CHX counter
O=C(NC1CC(=O)N(c2ccc(Cl)cc2)C1)N1CCN(C(=O)c2ccco2)CC1 (centres undefined)	18	3%	·	33%	·
Cc1nnc2c(N3CCN(c4ccccc4F)CC3)nc3ccccc3n12	-15	·	·	·	·
COC(=O)c1ccc(/C=N/Nc2nc(-c3ccccc3)cs2)cc1	95	18%	3	-25%	14
CSc1ccc(CNC(=O)Cn2nc(N3CCN(c4ccccc4)CC3)ccc2=O)cc1	-26	·	·	·	·
COc1ccc(N2C(=O)CSC(c3ccccc3)C2=O)cc1 (centres undefined)	-105*	14%	3	1%	-1
CCC(Sc1nc(N)cc(N)n1)C(=O)O (centres undefined)	43	·	-13	3.3µM*	-4
COc1ccc(C(=O)C2CCCN(C(=O)Cn3nc(C)cc3C)C2)cc1F (centres undefined)	-20	-11%	40	-17%	5
Cc1ccc(-c2nc3c(c(SCC(=O)N4CCCC4)n2)COC(C)(C)C3)cc1	-2	·	·	·	·
CC(=O)c1sc2nsc(SCCN3CCOCC3)c2c1N	-26	0%	28*	-28%	22
CCOC(=O)C1=C(C)NC(=O)NC1c1cc(Br)c(O)c(OC)c1 (centres undefined)	-2	-2%	-7	11%	-1
Nc1ccc(C(=O)OCc2ccncc2)cc1[N+](=O)[O-]	37	13%	11	27%	11
CCN1C(=O)[C@H]2[C@@H](c3ccc(-c4ccccc4)cc3)N[C@@](CC(C)C)(C(=O)OC)[C@H]2C1=O	0	8.3µM*	·	9.3µM*	·
Cc1ccc(NC(=O)c2cc([N+](=O)[O-])ccc2NCc2cccnc2)cc1Cl	12	5.9µM*	72	2.1µM*	5
O=C(COc1ccc2c(c1)OCO2)Nc1ccc(Cl)cn1	-2	42%	69*	22%	51*
O=c1[nH]nc(-c2cc(-c3ccccc3)nc3ccccc23)o1	-31	·	·	·	·
OCCOCCn1c(C(CO)Nc2nc(-c3cccc(Br)c3)cs2)nc2ccccc21 (centres undefined)	17	·	·	·	·
Cc1ccc(CNCc2cc(Cl)ccc2O)cc1	-24	2.9µM*	·	7.4µM*	·
C#C[C@]1(O)CCC2C3C(=O)C=C4C(Cl)=CCC[C@]4(C)C3CC[C@@]21C (some centres undefined)	-80*	·	·	·	·
COc1ccc(CCNC(=O)CNC(=O)N2CC(=O)Nc3ccccc32)cc1OC	2	·	·	·	·
C/C(=N\NC(=O)c1ccccc1)C1C2C=CC(C2)C1(C)C (centres undefined)	52	49%	91*	?	48*
COc1ccc2[nH]c(C(=O)Nc3cccc(C)n3)cc2c1	128	-11%	47*	473%	29*
Cc1cc(CN(C)C(=O)c2ccc3nc(Cc4ccccc4F)oc3c2)on1	9	2%	75*	?	46*
CC1CCC(NC(=O)c2ccc(-n3cncn3)c([N+](=O)[O-])c2)CC1 (centres undefined)	22	4%	·	26%	·
CC(=O)O[C@H]1CC[C@H]2[C@@H]3CCC4=CC(=O)CCC4=C3C=C[C@]12C	·	-5%	·	?	·
CN(C)c1cccc(Nc2ccc(-c3ccc(OC(F)(F)F)cc3)cn2)c1	-29	·	·	·	·
SMILES	HCMV inh	Pf growth 48h	Shiga toxin inh	Pf growth 96h	CHX counter
Cc1cc(OC(C)C(=O)NCCCn2ccnc2)c2c(C)c(C)c(=O)oc2c1 (centres undefined)	39	?	-4	?	8
Cc1cc(C)n2nc(-c3ccccc3)cc2n1	167	163%	77*	0%	57*
O=C(c1cc(COc2c(F)cccc2F)on1)N1CCCCCC1	4	68%	81*	92%	61*
COC(=O)c1sc2ccccc2c1-n1cccc1C(=O)C(=O)Nc1ccc(OC)cc1	69	?	-2	34%	1
CN1CCN(c2nc(-c3ccc(C(C)(C)C)cc3)nc3ccccc23)CC1	-37	-7%	59*	25%	57*
O=C1CSC(=S)N1/N=C/c1ccc(C(F)(F)F)cc1	4	·	9	31%	7
Cc1ccc2nc(NC(=O)c3ccc(Cn4cc(Cl)cn4)o3)sc2c1	-13	115%	43	11%	33*
COc1ccc([C@@H]2[C@@H](C(=O)N3CCOCC3)CC(=O)N2C(=O)/C=C/c2ccccc2)cc1	-29	·	·	·	·
COc1ccc(C)cc1NC(=O)c1nnn(-c2c(C)cccc2C)c1C	-24	·	·	·	·
O=C(NCc1cccnc1)c1cccc(S(=O)(=O)N2CCCCC2)c1	-81*	-14%	17	42%	-3
O=C(Nc1ccc2nc3ccccc3nc2c1)c1ccccc1	91	107%	25*	-2%	40*
CCOC(CCn1c(SCc2cccc([N+](=O)[O-])c2)nc2ccccc2c1=O)OCC	16	?	-5	-2%	-2
COCCn1c(C)cc(C(=O)CSc2nc(C)nc3sc4c(c23)CCC4)c1C	-80*	·	·	·	·
CCOc1ccccc1NC(=O)Nc1nnc(N2CCCC(C)C2)s1 (centres undefined)	9	·	·	·	·
CC(C)c1ccc2c(c1)[C@H]1OCC[C@H]1[C@@H](c1cccs1)N2	104	34%	59*	1%	70*
O=c1oc2ccccc2cc1-c1csc(NN=C2CCCCC2)n1	32	126%	81*	i	45*
C[C@H](c1ccccc1)N1C[C@@H](COCc2ccccc2)Oc2cc(N3CC[C@H](O)C3)ccc2S1(=O)=O	-76*	·	·	·	·
O=C1/C(=C\c2ccco2)SC(=S)N1C1CCS(=O)(=O)C1 (centres undefined)	-74*	34%	1	?	-3
COc1ccc2nc(N(CCN(C)C)C(=O)/C=C/c3cccs3)sc2c1	-70*	?	-19	?	-6
CC(C)C(NC(=O)C(NC(=O)C1O[C@@H]2OC(C)(C)O[C@@H]2[C@H]2OC(C)(C)O[C@@H]12)C(C)C)C(=O)O (some centres undefined)	-26	18%	15	-27%	-5
CCOC(=O)c1sc(NC(=O)CCN2CCN(C)CC2)c(C(=O)OCC)c1C	?	5%	-8	8%	-3
O=C(Cc1ccc2c(c1)OCCO2)N1CCN(c2ccccc2)CC1	99	20%	28	15%	10
CCOC(=O)C1=C(CNCCc2ccc(Cl)cc2)NC(=O)NC1c1ccc2c(c1)OCO2 (centres undefined)	-13	7.4µM*	-8	·	-2
Cc1cc(C=C2C(=O)N(C)C(=S)N(C)C2=O)c(C)n1C1CCCC1	-16	·	27	?	1
Cn1c(-c2cccnc2)cc2cnc(Nc3ccc4c(c3)OCCO4)cc21	43	·	·	·	·
CCOC(=O)c1[nH]c2ccccc2c1NC(=O)c1ccc2c(c1)OCO2	23	·	21	-9%	4
N#CC(C#N)=Cc1c(N2CCN(c3ccccc3)CC2)nc2ccccn2c1=O	57	·	82*	?	33*
CCOc1ccc(-n2ccnc2SCC(=O)NCc2ccc3c(c2)OCO3)cc1	·	41%	-18	18%	-3
CC(=O)NCCC(=O)Nc1cc(S(=O)(=O)N2CCOCC2)ccc1N1CCCC1	-14	12µM*	·	0%	·
